# Measurements from the supplement of paper PMC4466140.
# Columns and labels:
# Test in all cases: SPOT peptide array binding signal intensity (averaged, normalized) (arbitrary units (background-subtracted, floor 0; scale differs between SH3 domains)); higher = stronger binding of the SH3 domain to the peptide
# CaNbp2 = biological target: CaNbp2
# Summary of the method: (§1)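 GST-fused SH3 domains, from four yeast species, were produced in E. coli BL21(DE3) and captured on glutathione Sepharose. Membranes of cellulose carrying synthetic 15-mer peptides, in which cysteines had been replaced by serines, were exposed to each domain at 10 μg/ml overnight at 4°C in TBS-based blocking buffer. After anti-GST antibody, an HRP anti-mouse secondary and luminol, spots were imaged and quantified using Genespotter. Binding signal is normalized and background-subtracted spot intensity, averaged over replicates, in arbitrary units that differ between domains.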
# CaRvs167 = biological target: CaRvs167
# Summary of the method: as §1
# CaRvs167-3 = biological target: CaRvs167-3
# Summary of the method: as §1
# CaSho1 = biological target: CaSho1
# Summary of the method: as §1
# CaSla1-D1-D2 = biological target: CaSla1-D1-D2
# Summary of the method: as §1
# CaSla1-D3 = biological target: CaSla1-D3
# Summary of the method: as §1
# ScAbp1 = biological target: ScAbp1
# Summary of the method: as §1
# ScBbc1 = biological target: ScBbc1
# Summary of the method: as §1
# ScBem1-D1 = biological target: ScBem1-D1
# Summary of the method: as §1
# ScBzz1-D1 = biological target: ScBzz1-D1
# Summary of the method: as §1
# ScBzz1-D2 = biological target: ScBzz1-D2
# Summary of the method: as §1
# ScCyk3 = biological target: ScCyk3
# Summary of the method: as §1
# ScFus1 = biological target: ScFus1
# Summary of the method: as §1
# ScHof1 = biological target: ScHof1
# Summary of the method: as §1
# ScHse1 = biological target: ScHse1
# Summary of the method: as §1
# ScLsb1 = biological target: ScLsb1
# Summary of the method: as §1
# ScLsb2 = biological target: ScLsb2
# Summary of the method: as §1
# ScLsb3 = biological target: ScLsb3
# Summary of the method: as §1
# ScLsb4 = biological target: ScLsb4
# Summary of the method: as §1
# ScMyo3 = biological target: ScMyo3
# Summary of the method: as §1
# ScMyo5 = biological target: ScMyo5
# Summary of the method: as §1
# ScNbp2 = biological target: ScNbp2
# Summary of the method: as §1
# ScPex13 = biological target: ScPex13
# Summary of the method: as §1
# ScRvs167 = biological target: ScRvs167
# Summary of the method: as §1
# ScSho1 = biological target: ScSho1
# Summary of the method: as §1
# ScSla1-D1-D2 = biological target: ScSla1-D1-D2
# Summary of the method: as §1
# ScSla1-D3 = biological target: ScSla1-D3
# Summary of the method: as §1
# SpAbp1-D1 = biological target: SpAbp1-D1
# Summary of the method: as §1
# SpBbc1 = biological target: SpBbc1
# Summary of the method: as §1
# SpBzz1-D1 = biological target: SpBzz1-D1
# Summary of the method: as §1
# SpBzz1-D2 = biological target: SpBzz1-D2
# Summary of the method: as §1
# SpCyk3 = biological target: SpCyk3
# Summary of the method: as §1
# SpHof1 = biological target: SpHof1
# Summary of the method: as §1
# SpHof1-2 = biological target: SpHof1-2
# Summary of the method: as §1
# SpHof1-3 = biological target: SpHof1-3
# Summary of the method: as §1
# SpHse1 = biological target: SpHse1
# Summary of the method: as §1
# SpLsb1 = biological target: SpLsb1
# Summary of the method: as §1
# SpLsb4 = biological target: SpLsb4
# Summary of the method: as §1
# SpMyo1 = biological target: SpMyo1
# Summary of the method: as §1
# SpNbp2 = biological target: SpNbp2
# Summary of the method: as §1
# SpPex13 = biological target: SpPex13
# Summary of the method: as §1
# SpRvs167 = biological target: SpRvs167
# Summary of the method: as §1
# SpSla1-D1-D2 = biological target: SpSla1-D1-D2
# Summary of the method: as §1
# SpSla1-D3 = biological target: SpSla1-D3
# Summary of the method: as §1
# AgAbp1 = biological target: AgAbp1
# Summary of the method: as §1
# AgBbc1 = biological target: AgBbc1
# Summary of the method: as §1
# AgBem1-D1 = biological target: AgBem1-D1
# Summary of the method: as §1
# AgBzz1-D1 = biological target: AgBzz1-D1
# Summary of the method: as §1
# AgBzz1-D2 = biological target: AgBzz1-D2
# Summary of the method: as §1
# AgCyk3 = biological target: AgCyk3
# Summary of the method: as §1
# AgFus1 = biological target: AgFus1
# Summary of the method: as §1
# AgHof1 = biological target: AgHof1
# Summary of the method: as §1
# AgHse1 = biological target: AgHse1
# Summary of the method: as §1
# AgLsb1 = biological target: AgLsb1
# Summary of the method: as §1
# AgLsb4 = biological target: AgLsb4
# Summary of the method: as §1
# AgMyo5 = biological target: AgMyo5
# Summary of the method: as §1
# AgNbp2 = biological target: AgNbp2
# Summary of the method: as §1
# AgRvs167 = biological target: AgRvs167
# Summary of the method: as §1
# AgSho1 = biological target: AgSho1
# Summary of the method: as §1
# AgSla1-D1-D2 = biological target: AgSla1-D1-D2
# Summary of the method: as §1
# AgSla1-D3 = biological target: AgSla1-D3
# Summary of the method: as §1
# CaAbp1-D1 = biological target: CaAbp1-D1
# Summary of the method: as §1
# CaAbp1-D2 = biological target: CaAbp1-D2
# Summary of the method: as §1
# CaBbc1 = biological target: CaBbc1
# Summary of the method: as §1
# CaBem1-D1 = biological target: CaBem1-D1
# Summary of the method: as §1
# CaBzz1-D1 = biological target: CaBzz1-D1
# Summary of the method: as §1
# CaBzz1-D2 = biological target: CaBzz1-D2
# Summary of the method: as §1
# CaCyk3 = biological target: CaCyk3
# Summary of the method: as §1
# CaFus1 = biological target: CaFus1
# Summary of the method: as §1
# CaHof1 = biological target: CaHof1
# Summary of the method: as §1
# CaHse1 = biological target: CaHse1
# Summary of the method: as §1
# CaLsb1 = biological target: CaLsb1
# Summary of the method: as §1
# CaLsb4 = biological target: CaLsb4
# Summary of the method: as §1
# CaMyo5 = biological target: CaMyo5
# Summary of the method: as §1
binder,measurement,setting,value
VYTRTAFQIPGDDKI,SPOT peptide array binding signal intensity,CaNbp2,≤ 0
same,SPOT peptide array binding signal intensity,CaRvs167,0.833
same,SPOT peptide array binding signal intensity,CaRvs167-3,3.25
same,SPOT peptide array binding signal intensity,CaSho1,≤ 0
same,SPOT peptide array binding signal intensity,CaSla1-D1-D2,≤ 0
same,SPOT peptide array binding signal intensity,CaSla1-D3,0.5
same,SPOT peptide array binding signal intensity,ScAbp1,≤ 0
same,SPOT peptide array binding signal intensity,ScBbc1,≤ 0
same,SPOT peptide array binding signal intensity,ScBem1-D1,8
same,SPOT peptide array binding signal intensity,ScBzz1-D1,17.5
same,SPOT peptide array binding signal intensity,ScBzz1-D2,22.5
same,SPOT peptide array binding signal intensity,ScCyk3,≤ 0
same,SPOT peptide array binding signal intensity,ScFus1,≤ 0
same,SPOT peptide array binding signal intensity,ScHof1,≤ 0
same,SPOT peptide array binding signal intensity,ScHse1,≤ 0
same,SPOT peptide array binding signal intensity,ScLsb1,601
same,SPOT peptide array binding signal intensity,ScLsb2,895
same,SPOT peptide array binding signal intensity,ScLsb3,≤ 0
same,SPOT peptide array binding signal intensity,ScLsb4,≤ 0
same,SPOT peptide array binding signal intensity,ScMyo3,0.5
same,SPOT peptide array binding signal intensity,ScMyo5,≤ 0
same,SPOT peptide array binding signal intensity,ScNbp2,≤ 0
same,SPOT peptide array binding signal intensity,ScPex13,≤ 0
same,SPOT peptide array binding signal intensity,ScRvs167,1.83
same,SPOT peptide array binding signal intensity,ScSho1,≤ 0
same,SPOT peptide array binding signal intensity,ScSla1-D1-D2,≤ 0
same,SPOT peptide array binding signal intensity,ScSla1-D3,10.5
same,SPOT peptide array binding signal intensity,SpAbp1-D1,1
same,SPOT peptide array binding signal intensity,SpBbc1,≤ 0
same,SPOT peptide array binding signal intensity,SpBzz1-D1,75.5
same,SPOT peptide array binding signal intensity,SpBzz1-D2,≤ 0
same,SPOT peptide array binding signal intensity,SpCyk3,≤ 0
same,SPOT peptide array binding signal intensity,SpHof1,≤ 0
same,SPOT peptide array binding signal intensity,SpHof1-2,≤ 0
same,SPOT peptide array binding signal intensity,SpHof1-3,≤ 0
same,SPOT peptide array binding signal intensity,SpHse1,≤ 0
same,SPOT peptide array binding signal intensity,SpLsb1,68.5
same,SPOT peptide array binding signal intensity,SpLsb4,≤ 0
same,SPOT peptide array binding signal intensity,SpMyo1,3.5
same,SPOT peptide array binding signal intensity,SpNbp2,7
same,SPOT peptide array binding signal intensity,SpPex13,≤ 0
same,SPOT peptide array binding signal intensity,SpRvs167,0.333
same,SPOT peptide array binding signal intensity,SpSla1-D1-D2,2
same,SPOT peptide array binding signal intensity,SpSla1-D3,≤ 0
NSVPIMPTLPPRPYI,SPOT peptide array binding signal intensity,AgAbp1,≤ 0
same,SPOT peptide array binding signal intensity,AgBbc1,394
same,SPOT peptide array binding signal intensity,AgBem1-D1,102
same,SPOT peptide array binding signal intensity,AgBzz1-D1,21
same,SPOT peptide array binding signal intensity,AgBzz1-D2,≤ 0
same,SPOT peptide array binding signal intensity,AgCyk3,9.5
same,SPOT peptide array binding signal intensity,AgFus1,20.5
same,SPOT peptide array binding signal intensity,AgHof1,118
same,SPOT peptide array binding signal intensity,AgHse1,320
same,SPOT peptide array binding signal intensity,AgLsb1,26
same,SPOT peptide array binding signal intensity,AgLsb4,2370
same,SPOT peptide array binding signal intensity,AgMyo5,71.5
same,SPOT peptide array binding signal intensity,AgNbp2,192
same,SPOT peptide array binding signal intensity,AgRvs167,50.2
same,SPOT peptide array binding signal intensity,AgSho1,21
same,SPOT peptide array binding signal intensity,AgSla1-D1-D2,≤ 0
same,SPOT peptide array binding signal intensity,AgSla1-D3,≤ 0
same,SPOT peptide array binding signal intensity,CaAbp1-D1,≤ 0
same,SPOT peptide array binding signal intensity,CaAbp1-D2,5
same,SPOT peptide array binding signal intensity,CaBbc1,1090
same,SPOT peptide array binding signal intensity,CaBem1-D1,162
same,SPOT peptide array binding signal intensity,CaBzz1-D1,103
same,SPOT peptide array binding signal intensity,CaBzz1-D2,3
same,SPOT peptide array binding signal intensity,CaCyk3,120
same,SPOT peptide array binding signal intensity,CaFus1,293
same,SPOT peptide array binding signal intensity,CaHof1,15
same,SPOT peptide array binding signal intensity,CaHse1,310
same,SPOT peptide array binding signal intensity,CaLsb1,3.25
same,SPOT peptide array binding signal intensity,CaLsb4,2280
same,SPOT peptide array binding signal intensity,CaMyo5,27.5
same,SPOT peptide array binding signal intensity,CaNbp2,400
same,SPOT peptide array binding signal intensity,CaRvs167,423
same,SPOT peptide array binding signal intensity,CaRvs167-3,≤ 0
same,SPOT peptide array binding signal intensity,CaSho1,260
same,SPOT peptide array binding signal intensity,CaSla1-D1-D2,52
same,SPOT peptide array binding signal intensity,CaSla1-D3,46
same,SPOT peptide array binding signal intensity,ScAbp1,≤ 0
same,SPOT peptide array binding signal intensity,ScBbc1,128
same,SPOT peptide array binding signal intensity,ScBem1-D1,≤ 0
same,SPOT peptide array binding signal intensity,ScBzz1-D1,3
same,SPOT peptide array binding signal intensity,ScBzz1-D2,1
same,SPOT peptide array binding signal intensity,ScCyk3,≤ 0
same,SPOT peptide array binding signal intensity,ScFus1,40.5
same,SPOT peptide array binding signal intensity,ScHof1,252
same,SPOT peptide array binding signal intensity,ScHse1,26.5
same,SPOT peptide array binding signal intensity,ScLsb1,380
same,SPOT peptide array binding signal intensity,ScLsb2,128
same,SPOT peptide array binding signal intensity,ScLsb3,3460
same,SPOT peptide array binding signal intensity,ScLsb4,2610
same,SPOT peptide array binding signal intensity,ScMyo3,668
same,SPOT peptide array binding signal intensity,ScMyo5,107
same,SPOT peptide array binding signal intensity,ScNbp2,210
same,SPOT peptide array binding signal intensity,ScPex13,1530
same,SPOT peptide array binding signal intensity,ScRvs167,834
same,SPOT peptide array binding signal intensity,ScSho1,154
same,SPOT peptide array binding signal intensity,ScSla1-D1-D2,2
same,SPOT peptide array binding signal intensity,ScSla1-D3,72
same,SPOT peptide array binding signal intensity,SpAbp1-D1,≤ 0
same,SPOT peptide array binding signal intensity,SpBbc1,50
same,SPOT peptide array binding signal intensity,SpBzz1-D1,78
same,SPOT peptide array binding signal intensity,SpBzz1-D2,0.5
same,SPOT peptide array binding signal intensity,SpCyk3,6
same,SPOT peptide array binding signal intensity,SpHof1,6.5
same,SPOT peptide array binding signal intensity,SpHof1-2,34.5
same,SPOT peptide array binding signal intensity,SpHof1-3,18.8
same,SPOT peptide array binding signal intensity,SpHse1,214
same,SPOT peptide array binding signal intensity,SpLsb1,523
same,SPOT peptide array binding signal intensity,SpLsb4,4060
same,SPOT peptide array binding signal intensity,SpMyo1,378
same,SPOT peptide array binding signal intensity,SpNbp2,76.5
same,SPOT peptide array binding signal intensity,SpPex13,25
same,SPOT peptide array binding signal intensity,SpRvs167,1070
same,SPOT peptide array binding signal intensity,SpSla1-D1-D2,≤ 0
same,SPOT peptide array binding signal intensity,SpSla1-D3,21.5
